# Source: PubChem BioAssay (National Center for Advancing Translational Sciences (NCATS))
# HT1080 IDH1KD tx: HT-1080 IDH1 knockdown cell toxicity (counter line); HT-1080 IDH1 knockdown viability, ATP luminescence, 48 h; Potency, µM (highest dose often 46.1 µM), inactives show top-dose activity, negative = toxicity, actives largely listed as cytotoxic; 360,000 tested, 2% active; AID 686971;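 further: 0% = DMSO wells and -100% = cell-free medium wells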
#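 IDH1KD HT-1080 cells, 750/well, RPMI + 5% FBS; compound pinned after 2 h settling; 48 h, 37 °C; CellTiter-Glo luminescence; % activity normalised to DMSO and no-cell wells; curves fitted, classed by r2 and efficacy.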
# KB-V1 MDR tox: kills drug-selected multidrug resistant KB-V1 cells | KB-V1 MDR cells viability, CellTiter-Glo, 72 h | Potency, µM (series often up to 46.1 µM), hits mostly cytotoxic | 400,000 tested, 3.4% active | AID 1347076; further: on the % scale 0 is the no-effect control and ±100 the full control effect; nearly all actives have a fitted effect of over 60% in size
#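 KB-V1 cells (P-gp-expressing MDR subline of KB-3-1) in phenol-red-free DMEM with 10% FBS were exposed to library compounds over a concentration series for 72 h at 37 degrees C. Viability read by CellTiter-Glo luminescence; concentration-effect curves fitted after normalization.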
# HT1080-NT tox: kills 2HG-producing HT-1080-NT fibrosarcoma cells; 360,000 tested, 1.6% active; HT-1080-NT fibrosarcoma viability, CellTiter-Glo ATP luminescence, 48 h; Potency, µM (highest dose often 46.1 µM), for the others: top-dose activity, negative = less viability, hits mostly cytotoxic; AID 686970;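 further: NT is the 2HG producing partner of a matched IDH1 knockdown line; 0% = DMSO-treated cells and -100% = media-only wells without cells; nearly all actives have a fitted effect of over 55% in size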
#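 750 cells/well, RPMI + 5% FBS; 2 h settle, compound pin-transfer, 48 h at 37 degrees C. CellTiter-Glo 10 min RT, luminescence. Normalized to DMSO and media-only wells.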
# SW480 rereplic: inducers of DNA re-replication in SW480 colon cancer cells. SW480 DNA re-replication, Hoechst DNA content imaging, 48 h. AID 624297. 340,000 tested, 1.8% active. Potency, µM (series often up to 46.1 µM), without a hit: top-dose re-replication activation, hits mostly activators; further: % of control where 0% means no effect; nearly all actives have a fitted effect of over 55% in size
#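 Image-based DNA-content assay: after two days of treatment, nuclei were labelled with the DNA dye Hoechst and imaged, and hits were compounds raising the count of nuclei showing high fluorescence intensity.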
# KB-3-1 tox: kills parental KB-3-1 adenocarcinoma cells. KB-3-1 viability, CellTiter-Glo ATP luminescence, 72 h. Potency, µM (highest dose often 46.1 µM), usual class: cytotoxic. 400,000 tested, 1.4% active. AID 1347075; further: on the % scale 0 is the no-effect control and ±100 the full control effect; nearly all actives have a fitted effect of over 60% in size
#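 Cells are dispensed, compounds pinned in, plates held at 37 °C for 72 h, then CellTiter-Glo is added and luminescence read after 10 minutes. Cell line: parental KB-3-1 in phenol-red-free DMEM, 10% FBS.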
# MCF10A rereplic: induces DNA re-replication in MCF 10a normal breast cells. Potency, µM (titrated, usually from 46.1 µM), for inactives: top-dose activity, positive = re-replication, actives largely listed as activators. 350,000 tested, 2.9% active. MCF 10A DNA re-replication, Hoechst nuclear intensity, 48 h; further: % of control where 0% means no effect; nearly all actives have a fitted effect of over 50% in size
# An asterisk follows results filed as active; i = inactive; u = inconclusive; x = no result given; [ ] = dose if it differs, or a comment. Most compounds without a hit are left out; they make up all but 8% or so of the library. The call rests on the fitted dose curve; in most records, active means well fitted curve in the direction sought with a large enough effect; inconclusive means small, poorly fitted or top-dose-only effect, or another doubt; inactive means no such curve, though single readings can be large; an effect the other way counts as inactive or inconclusive. Potency means the concentration at half of the fitted maximal effect.
SMILES,HT1080 IDH1KD tx,KB-V1 MDR tox,HT1080-NT tox,SW480 rereplic,KB-3-1 tox,MCF10A rereplic
Cc1cc2cc(C=C(C#N)C#N)c(Cl)nc2cc1C,u,i,-21%,u,i,18µM*
O=C(NC(=S)NNC(=O)c1cnccn1)c1ccc(F)cc1,u,i,u,18%,i,11%
Cc1ccc(S(=O)(=O)Nc2ccc(O)c3cccnc23)cc1,u,i,-14%,23µM*,i,u
O=C(NC1CCCCC1)c1ccc(S(=O)(=O)NCc2ccco2)cc1,7%,15µM*,7%,-10%,i,3%
O=S1(=O)C=C(SCc2ccccc2)Nc2ccccc21,-5%,18µM*,-10%,-1%,u,-14%
O=C(c1ccc(-n2c(SCc3cccc(F)c3)nc3ccccc3c2=O)cc1)N1CCOCC1,-23%,u,-20%,1%,u,16%
CN(Cc1ccccc1)c1nc(N)nc(Cl)c1C=O,18µM*,i,u,4.6µM*,i,28%
COc1ccc(NC(=O)C(=O)N2N=C(C(C)C)CC2(O)C(F)(F)F)cc1 (configuration not stated),8.9µM*,i,u,u,i,u
OC(COc1ccccc1)CN1CCN(c2ncccn2)CC1 (configuration not stated),17%,u,-3%,-2%,i,13%
Cc1csc2nc(SCC(=O)Nc3ccccc3F)[nH]c(=O)c12,3%,u,-1%,2%,u,1%
CN(C)/C=C1/OC(=O)C(C#N)=C1c1ccc(Cl)cc1,14%,i,-2%,u,i,18µM*
Cc1ccc(S(=O)(=O)Nc2ccc(C(=O)Nc3cc(C)on3)cc2)cc1,10%,i,26%,-3%,i,1%
O=C(N/N=C/c1ccc(F)cc1)c1cc(-c2ccc3c(c2)OCO3)n[nH]1,u,i,u,4%,i,29µM*
O=C(O)COc1ccccc1/C=N/NC(=O)/C(=C\c1ccc2c(c1)OCO2)NC(=O)c1ccccc1,11%,i,u,5%,i,18µM*
CCN1CCCC1CN(Cc1cc2ccc(C)cc2[nH]c1=O)C(=S)Nc1ccccc1OC (configuration not stated),u,i,u,u,u,u
O=C(COc1ccc(Cl)cc1Cl)N/N=C/c1ccc[nH]1,-1%,i,1%,0%,i,12µM*
c1ccc2sc(NC3=NCN(C4CCCCCC4)CN3)nc2c1,3%,21µM*,-1%,-12%,u,2%
CC(C)CNC(=O)c1ccccc1NC(=O)c1ccc(CN2CCOCC2)cc1,-4%,u,-1%,0%,i,1%
CCCCC(CC)C(=O)Nc1ncc([N+](=O)[O-])s1 (configuration not stated),18µM*,u,u,-3%,u,u
COCCNc1nc(NCc2ccccc2F)c2sccc2n1,-28%,u,-19%,x,i,x
CC(C)(C)c1cc(NCc2ccccn2)n2ncc(-c3ccccc3)c2n1,21µM*,u,u,-24%,i,u
O=C(CCN1CCc2ccccc2CC1)c1ccc2c(c1)OCCO2,-1%,u,-3%,13µM*,i,1.3µM*
CCN(CC)C(=S)SCC(=O)c1ccc(F)cc1,u,18µM*,u,u,u,u
O=C(c1ccc(CS(=O)c2cccc(Cl)c2)o1)N1CCOCC1 (configuration not stated),2%,i,0%,2%,i,3%
CCOc1ccc(C(=O)CCC(=O)N2CCN(c3ccc(O)cc3)CC2)cc1,u,i,-15%,u,i,14%
SMILES,HT1080 IDH1KD tx,KB-V1 MDR tox,HT1080-NT tox,SW480 rereplic,KB-3-1 tox,MCF10A rereplic
O=C(O)c1cc(N/N=C/c2ccc(-c3ccc(F)cc3)o2)ccc1Cl,-10%,i,-8%,18µM*,i,18µM*
CC(C)N(CCNCC(O)COc1ccc(C(C)(C)c2ccccc2)cc1)C(C)C (configuration not stated),u,i,29µM*,u,i,u
Cc1ccc(C2CC(c3ccccc3)=NN2c2ccccc2)o1 (configuration not stated),9%,i,12%,15µM*,i,18µM*
O=S(=O)(NCCC1=CCCCC1)c1ccccc1Br,-3%,u,-1%,0%,i,4%
COc1ccc(C(=O)CC(Sc2ccccc2N)c2ccc(OC)cc2)cc1 (configuration not stated),-23%,i,-8%,x,23µM*,x
COc1ccc(CC(=O)Nc2cccc(Cl)c2C)cc1S(=O)(=O)N1CCOCC1,-5%,i,-6%[9.24 µM],-5%,u,1%
CC1CN(CC(O)COC(c2ccccc2)c2ccccc2)CC(C)O1 (configuration not stated),10%,21µM*,-2%,u,i,u
CN=C1S/C(=C\c2cc(C)n(-c3ccccc3F)c2C)C(=O)N1C,0%,i,3%,4%,i,21µM*
Cc1ccc(OCC(=O)N(Cc2nc(-c3ccccc3)no2)C(C)C)cc1C,x,i,x,x,i,x
Cc1ccc(CSCCNC(=O)CN2C(=O)c3ccccc3S2(=O)=O)cc1,-6%,i,4%,-3%,i,17%
C/C(=N\NC(=O)NC1CCCCC1)C1CCCCC1,-1%,i,-3%,-5%,i,-10%
CCCOc1ccc(C(=O)NNC(=S)NC(=O)c2ccco2)cc1,23µM*,i,u,-5%,9.2µM*,4%
C=CC(=O)N1C/C(=C/c2ccc(F)cc2)C(=O)/C(=C\c2ccc(F)cc2)C1,2.9µM*,i,u,1.2µM*,u,u
c1ccc(C2CN3CCSC3=N2)cc1 (configuration not stated),10%,i,2%,-1%,i,u
C=CCNC(=O)NC(=O)COC(=O)COc1ccc(Br)cc1F,0%,i,-5%,-1%,i,3%
O=C(COC(=O)c1ccc(Cl)cc1[N+](=O)[O-])NNC(=O)c1cccs1,12%,i,9%,-11%,i,-1%
